RGS4-Gao reg – modulators of RGS4 binding to Galphao, primary screen, biochemical, multiplexed bead flow cytometry. Guanine nucleotide-binding protein G(o) subunit alpha (Homo sapiens), P09471. actives lie on both sides. binding response (% of control), % at 10 µM. 220,000 tested, 0.33% active; in the data active means binding response below about 49% or above about 150%; inactive means in between;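 further: fluorescent Galphao activated with aluminum fluoride binding bead-coupled RGS4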
Target sequence (P09471 whole entry, looked up): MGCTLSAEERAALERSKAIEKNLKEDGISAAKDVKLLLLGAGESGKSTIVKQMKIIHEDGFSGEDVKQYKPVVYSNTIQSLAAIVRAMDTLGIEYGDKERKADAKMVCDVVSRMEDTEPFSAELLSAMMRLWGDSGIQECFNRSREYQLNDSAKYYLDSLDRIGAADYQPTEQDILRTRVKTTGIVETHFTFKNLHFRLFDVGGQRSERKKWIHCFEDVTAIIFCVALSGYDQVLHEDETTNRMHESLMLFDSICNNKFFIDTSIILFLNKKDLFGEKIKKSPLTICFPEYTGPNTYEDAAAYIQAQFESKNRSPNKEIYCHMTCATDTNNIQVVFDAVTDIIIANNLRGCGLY
GSH bead fluor – compound fluorescence on glutathione beads, profiling panel, artefact control, biophysical, 488/530 nm, flow cytometry. fluorescence (KMESF) at 10 µM. GSH beads flow cytometry, compound fluorescence 488/530 nm; active compounds read high. 190,000 tested, 0.25% active. AID 1776, 2009; in the data active means fluorescence above about 89;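 further: glutathione beads carrying GST-tagged Bcl family fusion proteins plus one bare bead set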
Avidin bead fluor – green autofluorescence of compounds with avidin beads – biophysical, 488/530 nm, flow cytometry, artefact control, profiling panel. compound fluorescence 488/530 nm; active compounds read high. fluorescence (KMESF) at 10 µM. 220,000 tested, 0.38% active. AID 1775, 2009; in the data active means fluorescence above about 47
RGS7-Gao – RGS7-Galphao binding modulators, primary screen, biochemical, multiplexed bead flow cytometry. Guanine nucleotide-binding protein G(o) subunit alpha (Homo sapiens), P09471. actives lie on both sides. binding response (% of control), % at 10 µM. 220,000 tested, 0.35% active; in the data active means binding response below about 49% or above about 150%; inconclusive means no clear call, values can overlap the other calls; inactive means in between;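 further: fluorescent Galphao held in activated GDP-AlF4 state binding bead-coupled RGS7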
RGS16-Gao – modulators of RGS16 binding to Galphao, primary screen, biochemical, human proteins, multiplexed bead flow cytometry. bead-based flow cytometry RGS16-Galphao binding, fluorescence; actives lie on both sides. 220,000 tested, 0.38% active. Regulator of G-protein signaling 16 (Homo sapiens) + Guanine nucleotide-binding protein …. binding response (% of control), % at 10 µM. AID 1441, 2008;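 further: Galphao activated by GDP with aluminum fluoride before binding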
Target sequence (O15492 whole entry, looked up): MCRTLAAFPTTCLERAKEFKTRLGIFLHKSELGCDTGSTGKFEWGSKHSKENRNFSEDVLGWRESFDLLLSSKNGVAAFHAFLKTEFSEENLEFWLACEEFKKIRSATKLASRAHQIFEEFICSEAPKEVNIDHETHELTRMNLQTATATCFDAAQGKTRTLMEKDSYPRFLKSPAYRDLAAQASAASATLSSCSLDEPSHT
Target sequence (P09471 whole entry, looked up): as the sequence (P09471 whole entry, looked up) above
RGS8-Gao reg – RGS8-Galphao binding modulators, primary screen, biochemical, multiplexed bead flow cytometry; actives lie on both sides; response (percent of control binding), % at 10 µM; 220,000 tested, 0.34% active; in the data active means response below about 60% or above about 140%; inactive means in between;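 further: Galphao activated as the GDP aluminium fluoride complex binding bead-coupled RGS8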
RGS4-Gao HTS – modulators of RGS–Galpha-o binding, primary screen, biochemical, multiplexed beads, flow cytometry, RGS4/7/8/16/19; RGS4–Galpha-o binding response, % at 10 µM; multiplexed bead flow cytometry; 1,600 tested, 99% active; AID 1504, 2009; shares compounds with RGS16-Gao;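 further: fluorescently labeled Galpha-o bound to GDP with aluminium fluoride binding biotinylated RGS beads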
Avidin counter – disruption of biotin probe capture by avidin, counter-screen for RGS protein interaction modulators, biochemical, flow cytometry, bead-based | shares compounds with RGS16-Gao | streptavidin beads, fluorescein-biotin binding | inhibition, % at 10 µM | 1,700 tested, under 10 active;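 active means inhibition above 50%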;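 further: median green fluorescence of gated singlet beads compared with DMSO control wells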
RGS8-Gao confirm – RGS8-Galphao binding modulators, confirmation, biochemical, multiplexed bead flow cytometry, single concentration; shares compounds with RGS16-Gao; bead-based flow cytometry RGS8-Galphao binding, fluorescence; actives lie on both sides; binding response (% of control), % at 10 µM; 1,700 tested, 3% active; AID 1836, 2009; in the data active means binding response below about 72% or above about 130%; inactive means in between;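 further: Galphao activated as GDP AlF4 complex before binding bead RGS8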
RGS7-Gao confirm – RGS7-Galphao binding modulators, confirmation, biochemical, multiplexed bead flow cytometry, single concentration; AID 1837, 2009; 1,700 tested, 7.8% active; shares compounds with RGS16-Gao; bead-based flow cytometry RGS7-Galphao binding; actives lie on both sides; response (percent of control binding), % at 10 µM; in the data active means response below about 75% or above about 130%; inactive means in between;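 further: fluorescent Galphao activated with GDP and aluminum fluoride binding bead-coupled RGS7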
RGS16-Gao single – modulators of RGS16-Galphao protein binding, confirmation, biochemical, single concentration, multiplexed bead flow cytometry; shares compounds with RGS16-Gao; bead-based flow cytometry; actives lie on both sides; response (% of control binding), % at 10 µM; 1,700 tested, 4% active; AID 1838, 2009; in the data active means response below about 74% or above about 130%; inactive means in between;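 further: Galphao activated as the GDP aluminium fluoride complex binding bead-coupled RGS16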
RGS4-Gao single – modulators of RGS4-Galphao protein binding, confirmation, biochemical, single concentration, multiplexed bead flow cytometry | shares compounds with RGS16-Gao | actives lie on both sides | binding response (% of control), % at 10 µM | 1,700 tested, 4% active | AID 1840, 2009; in the data active means binding response below about 74% or above about 130%; inactive means in between
RGS19-Gao single – regulators of RGS19-Galphao binding, confirmation, biochemical, single point, multiplexed bead flow cytometry; shares compounds with RGS16-Gao; bead-based flow cytometry RGS19-Galphao binding; actives lie on both sides; response (percent of control binding), % at 10 µM; 1,700 tested, 5% active; AID 1841, 2009; in the data active means response below about 50% or above about 160%; inactive means in between
Each line names hits and unclear results; the compound was inactive in the other large screens (follow-up assays come after a bar, where shown); [ ] = another dose, or the depositor's remark. Only some compounds are listed: those with a hit (about 1.2% of all), similar ones and a draw of the others. Unless noted, how the calls were made is not given here.

C=CCn1c(Cc2ccccc2)n[nH]c1=S	RGS16-Gao 9.3 | RGS4-Gao HTS 95.5 | Avidin counter inactive | RGS8-Gao confirm inactive | RGS7-Gao confirm inactive | RGS16-Gao single inactive | RGS4-Gao single inactive | RGS19-Gao single inactive
CC1(C)OC(=O)C(=Cc2ccc(-c3ccc(S(N)(=O)=O)cc3)o2)C(=O)O1	none | Avidin counter inactive | RGS8-Gao confirm 72 | RGS7-Gao confirm inactive | RGS16-Gao single inactive | RGS4-Gao single inactive | RGS19-Gao single 50
O=C(NCCc1ccccc1)c1ccco1	none
C#CCCOC(=O)Nc1ccccc1	RGS7-Gao inconclusive (no result: GSH bead fluor)
COC(=O)C/C=N/N=C1/NC(=O)/C(=C/C(=O)O)S1	RGS7-Gao inconclusive (no result: GSH bead fluor)
Cc1cc(OC(=O)c2ccc(S(=O)(=O)N3CCCCC3)cc2)c([N+](=O)[O-])c(=O)[nH]1	none
Cc1ccc(-c2nc3cccnc3s2)cc1NS(C)(=O)=O	RGS4-Gao reg -22, RGS7-Gao -31, RGS16-Gao -19, RGS8-Gao reg 2.3
N#Cc1c(C(F)(F)F)cc(C2CC2)[nH]c1=O	Avidin bead fluor 85, RGS7-Gao 184.4[activator] | RGS4-Gao HTS 108.6 | Avidin counter inactive | RGS8-Gao confirm inactive | RGS7-Gao confirm inactive | RGS16-Gao single inactive | RGS4-Gao single inactive | RGS19-Gao single inactive
CCCc1cc(-c2nc(-c3ccc(Cl)cc3)cs2)ccn1	none
Cc1nnc(SCC(=O)NNC(=O)CC#N)[nH]c1=O	none
O=C(OCc1ccc(Cl)cc1)c1cnccn1	none
O=C(NCCNC(=O)C1CC2CCC1C2)C1CC2CCC1C2 (configuration not stated)	Avidin bead fluor 229, RGS7-Gao 186.2[activator] | RGS4-Gao HTS 122.6 | Avidin counter inactive | RGS8-Gao confirm inactive | RGS7-Gao confirm inactive | RGS16-Gao single inactive | RGS4-Gao single inactive | RGS19-Gao single inactive
CCOC(=O)C1CCN(S(=O)(=O)Cc2ccc(Cl)cc2)CC1	RGS4-Gao reg 170[activator], RGS7-Gao 164[activator] (no result: Avidin bead fluor, RGS16-Gao, RGS8-Gao reg) | Avidin counter inactive | RGS8-Gao confirm inactive | RGS7-Gao confirm 61 | RGS16-Gao single inactive | RGS4-Gao single inactive | RGS19-Gao single inactive
O=C(C1CCC(C(=O)N2CCCCC2)CC1)N1CCCCC1 (configuration not stated)	none
Cc1cc(C(=O)NNc2c(Cl)cccc2Cl)n(C(C)(C)C)n1	RGS7-Gao inconclusive (no result: GSH bead fluor)
COc1ccc(Cn2c(CCC(=O)Nc3ccc(C)cc3)nc3cccnc32)cc1	RGS4-Gao reg 156[activator], Avidin bead fluor 53 | Avidin counter inactive | RGS8-Gao confirm inactive | RGS7-Gao confirm inactive | RGS16-Gao single inactive | RGS4-Gao single inactive | RGS19-Gao single inactive
c1cc2c(cc1Nc1nc(-c3ccc4c(c3)OCO4)cs1)OCCO2	none
COC(=O)c1cc2c(ccn2-c2ccc(F)cc2)n1C(C)C	Avidin bead fluor 52
Cc1nc(COc2ccccc2Cl)sc1-c1ccnc(N)n1	RGS7-Gao inconclusive (no result: GSH bead fluor)
CC(=Nc1ccccc1)Nc1ccccc1	RGS8-Gao reg 159.0[activator] (no result: RGS16-Gao) | RGS4-Gao HTS 144.3 | Avidin counter inactive | RGS8-Gao confirm inactive | RGS7-Gao confirm inactive | RGS16-Gao single inactive | RGS4-Gao single inactive | RGS19-Gao single inactive
Cc1cc(=O)oc2cc(OCC(=O)N3CCOCC3)ccc12	GSH bead fluor 122
S=C(NCc1ccco1)Nc1ccc(Oc2ccccc2)cc1	none
Cc1ccc(OCC(=O)NNC(=O)C2CCCO2)c(C)c1 (configuration not stated)	none
O=[N+]([O-])c1cc(/C=N/Nc2nc3ccccc3[nH]2)c(O)cc1O	none

Bioassay records deposited in PubChem by NMMLSC.
